# Source: PubChem BioAssay (NCI)
# Compounds without any hit were thinned out: in the full panel of roughly 83,000, 20% have a hit.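 Each cell line was grown in a 96-well plate and treated with one concentration of compound for 48 hours. Values below 10 were considered active.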 A number with no mark means an inactive call. Active and inactive are the calls of the source.
# How the values were obtained:
# Assay in all cases: NCI-60 one-dose screen, 48 h (100 = growth as untreated, 0 = no growth, -100 = all killed)
# Settings in all cases: 10 µM unless noted
# SR leukemia = test system: SR leukemia
# RPMI-8226 leukemia = test system: RPMI-8226 leukemia
# OVCAR-8 ovarian = test system: OVCAR-8 ovarian
# OVCAR-5 ovarian = test system: OVCAR-5 ovarian
# OVCAR-4 ovarian = test system: OVCAR-4 ovarian
# SK-OV-3 ovarian = test system: SK-OV-3 ovarian
# IGROV1 ovarian = test system: IGROV1 ovarian
# OVCAR-3 ovarian = test system: OVCAR-3 ovarian
# HS 578T breast = test system: HS 578T breast
# NCI/ADR-RES ovarian = test system: NCI/ADR-RES ovarian
# T-47D breast = test system: T-47D breast
# BT-549 breast = test system: BT-549 breast
# MDA-MB-435 melanoma = test system: MDA-MB-435 melanoma
# SW-620 colon = test system: SW-620 colon
# MCF7 breast = test system: MCF7 breast
# HCT-116 colon = test system: HCT-116 colon
# HCC-2998 colon = test system: HCC-2998 colon
# KM12 colon = test system: KM12 colon
SMILES,growth (SR leukemia),growth (RPMI-8226 leukemia),growth (OVCAR-8 ovarian),growth (OVCAR-5 ovarian),growth (OVCAR-4 ovarian),growth (SK-OV-3 ovarian),growth (IGROV1 ovarian),growth (OVCAR-3 ovarian),growth (HS 578T breast),growth (NCI/ADR-RES ovarian),growth (T-47D breast),growth (BT-549 breast),growth (MDA-MB-435 melanoma),growth (SW-620 colon),growth (MCF7 breast),growth (HCT-116 colon),growth (HCC-2998 colon),growth (KM12 colon)
Nc1c(C(=O)Nc2ccccc2C(F)(F)F)sc2nc3c(cc12)CCC3,86.6%,110%,100%,103%,101%,87.7%,105%,113%,95.1%,101%,67.4%,115%,92.8%,96%,95.8%,107%,94.6%,113%
COc1cc(/C=C2/C=C(c3ccccc3)N(CCc3ccc(S(N)(=O)=O)cc3)C2=O)cc(OC)c1OC,82.4%,66.8%,91.6%,118%,101%,103%,101%,110%,98.2%,99.6%,83.5%,94.4%,106%,102%,87.8%,84.7%,105%,105%
Nc1nc(-c2ccc(Cl)cc2)nc2c1sc(=S)n2-c1ccccc1,-17.8% (active),45.5%,32.4%,62.6%,-20.1% (active),23.4%,44.9%,40.2%,19.9%,43.8%,14.8%,54.9%,57.4%,55.3%,57.6%,20.1%,72.3%,36%
Clc1cc(Cl)c(Cl)c(-c2nnc(SCc3ccncc3Br)o2)c1,-26.8% (active),72.9%,120%,80.1%,90.6%,101%,72.9%,89%,90.4%,89.6%,96.1%,99%,98.4%,96.5%,91.8%,88.8%,58.6%,96.2%
COC(=O)c1nc(-c2ccccc2)oc1S(=O)(=O)Cc1ccccc1,-11.5% (active),84.5%,90.1%,102%,101%,97.6%,85.6%,41.1%,110%,97%,59.9%,80.1%,100%,32.9%,78.5%,68.9%,111%,96.4%
O=[N+]([O-])c1cccc(-c2nc3cc4nc5ccccc5[nH]c4cc3n2)c1,93.4%,101%,98.2%,111%,98.3%,102%,99.1%,98.7%,109%,101%,87.5%,102%,112%,112%,77.7%,93.1%,112%,100%
Cc1ccccc1/C=C/C(=O)c1cccc(OCCCOc2cccc(C(=O)/C=C/c3ccccc3C)c2)c1,25.8% [3 µM],-23.2% [3 µM] (active),101% [3 µM],126% [3 µM],84.6% [3 µM],109% [3 µM],102% [3 µM],99.4% [3 µM],99.7% [3 µM],101% [3 µM],73.2% [3 µM],96.7% [3 µM],97.7% [3 µM],93.3% [3 µM],13.5% [3 µM],38.2% [3 µM],91.2% [3 µM],95.4% [3 µM]
Cc1[nH]c(C(=O)Nc2ccccc2OC2CCNCC2)c(Cl)c1Cl,10.1%,-45.2% (active),1.61% (active),68.7%,-72.8% (active),109%,48.4%,-77.7% (active),-19.1% (active),33.8%,-4.05% (active),74.2%,-40.3% (active),1.77% (active),-45% (active),4.55% (active),43.2%,32.8%
COc1cccc(/C=C2\COc3ccc(O)c(O)c3C2=O)c1,12.6%,-7.52% (active),10.7%,-2.7% (active),26.9%,86.2%,-31.1% (active),-28.3% (active),20.4%,2.6% (active),-0.573% (active),15.6%,-3.44% (active),1.94% (active),17.6%,-7.55% (active),19.8%,-13.7% (active)
O=C1/C=C/[C@@H](O)[C@@H]2C[C@@H](O)C[C@H]2/C=C/CCC[C@H](CCc2ccccc2)O1,9.67% (active),10.7%,14.4%,19.8%,24.9%,28.2%,14.7%,-42.1% (active),47.8%,5.65% (active),15.1%,9.81% (active),5.95% (active),-9.76% (active),-3.62% (active),-73.6% (active),15.9%,-50.5% (active)
Cn1ccc(=O)c(C(=O)Nc2nsc3ccc([N+](=O)[O-])cc23)c1,55.9%,61.6%,59.3%,84%,53.4%,30.8%,27.3%,75.6%,54.7%,68%,74.6%,69.8%,75.6%,56.5%,34.7%,56.2%,87%,65.3%
O=C(CN1CCOCC1)Nc1nc(-c2cc3ccccc3oc2=O)cs1,102%,104%,99.4%,95.5%,102%,116%,87.9%,105%,92.8%,103%,111%,98.5%,104%,101%,79.2%,99%,103%,100%
N#Cc1nc(-c2ccccc2)oc1S(=O)(=O)N1CCN(c2ccccc2)CC1,14.7%,63.4%,81.3%,112%,99.5%,105%,78.9%,111%,102%,97.5%,91.1%,90.8%,86.3%,64.1%,51.5%,44.9%,102%,104%
COc1ccc(C(=O)N2c3ccccc3Sc3ccccc32)c(OC)c1,22.4%,16.2%,27.9%,47.8%,57.1%,36.9%,52.5%,-28% (active),14.7%,-0.356% (active),41.5%,16.9%,-43% (active),24.8%,19.9%,9.42% (active),12.8%,14.3%
NC(=O)c1cc(I)ccc1NC(=O)/C=C/c1ccccc1,1.87% (active),-5.89% (active),31%,42.4%,44.6%,69.8%,-52.7% (active),-63.3% (active),-12.8% (active),-37.1% (active),122%,61.5%,-30.5% (active),9.63% (active),2.18% (active),8.52% (active),-62.3% (active),8.98% (active)
C1CN(SSN2CCOCC2)CCO1,13.3% [100 µM],1.55% [100 µM] (active),-25.2% [100 µM] (active),35.8% [100 µM],-51.7% [100 µM] (active),101% [100 µM],54.8% [100 µM],-82.2% [100 µM] (active),41% [100 µM],2.69% [100 µM] (active),-24.8% [100 µM] (active),-90% [100 µM] (active),0.278% [100 µM] (active),-56.4% [100 µM] (active),22.1% [100 µM],-75.5% [100 µM] (active),90.7% [100 µM],2.07% [100 µM] (active)
